Data published in PubChem BioAssay (NCI).
Compounds without any hit were thinned out: in the full panel of roughly 79,000, 15% have a hit. Calls of active or inactive are those of the source. Rule as the data show it: active = growth inhibition above about 70%; inactive = the rest.

Legend:
[1] = NCI Yeast Anticancer Drug Screen. Data for the rad52 strain (AID 147);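 also: 0% = growth of vehicle-treated control cultures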; conditions: S. cerevisiae rad52 mutant growth inhibition, stronger effect = higher value
Outline: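 The repair-mutant yeast strain was incubated with compounds, then growth was read and inhibition derived relative to vehicle.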

[2] = NCI Yeast Anticancer Drug Screen. Data for the wt1 strain (AID 149);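 also: 0% = growth of vehicle-treated wt1 cultures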; conditions: S. cerevisiae wt1 strain (SPY 50644) growth inhibition, stronger effect = higher value
Outline: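 Vehicle-normalised growth inhibition; strain wt1; compound exposure.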

[3] = NCI Yeast Anticancer Drug Screen. Data for the rad50EPP+ strain (AID 151);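 also: 0% = growth of vehicle-treated control cultures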; conditions: S. cerevisiae rad50 mutant strain, stronger effect = higher value
Outline: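 Vehicle-normalised growth inhibition; rad50EPP+ yeast strain, altered in DNA damage repair, compound-treated.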

[4] = NCI Yeast Anticancer Drug Screen. Data for the mgt1 strain (AID 153); conditions: S. cerevisiae mgt1 mutant growth inhibition, stronger effect = higher value
Outline: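 Vehicle-normalized growth inhibition is determined in mgt1 yeast, a strain selected for a defined alteration in DNA repair or cell cycle control.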

[5] = NCI Yeast Anticancer Drug Screen. Data for the rad50 strain (AID 155);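 also: 0% = growth of vehicle-only cultures of the same strain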; conditions: S. cerevisiae rad50 strain growth inhibition, stronger effect = higher value
Outline: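 A DNA repair-deficient yeast mutant serves as the test organism; compound-induced growth inhibition is calculated against vehicle-treated cells.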

[6] = NCI Yeast Anticancer Drug Screen. Data for the mec2-1 strain (AID 157); conditions: S. cerevisiae mec2-1 strain, stronger effect = higher value
Outline: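 Mutant yeast (mec2-1) grown with compound; growth inhibition relative to vehicle control reported.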

[7] = NCI Yeast Anticancer Drug Screen. Data for the rad14 strain (AID 159);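 also: 0% = growth of vehicle-treated control cultures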; conditions: S. cerevisiae rad14 strain growth inhibition, stronger effect = higher value
Outline: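 Vehicle-treated cultures served as the baseline for growth inhibition of a DNA repair-mutant yeast strain exposed to each compound.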

[8] = NCI Yeast Anticancer Drug Screen. Data for the sgs1 mgt1 strain (AID 161);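 also: 0% = growth of cultures given vehicle only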; conditions: S. cerevisiae sgs1 mgt1 strain, stronger effect = higher value
Outline: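 Growth of a repair-deficient yeast mutant was monitored after compound treatment and expressed as inhibition relative to vehicle-treated cultures.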

[9] = NCI Yeast Anticancer Drug Screen. Data for the CLN2oe strain (AID 163);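 also: 0% = growth of vehicle-only control cultures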; conditions: S. cerevisiae CLN2oe strain, stronger effect = higher value
Outline: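 Compounds are applied to yeast harbouring a defined cell-cycle control change; reduced growth compared with vehicle-treated controls gives the value.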

[10] = NCI Yeast Anticancer Drug Screen. Data for the cln2 rad14 strain (AID 165);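 also: 0% = growth equal to vehicle treated cultures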; conditions: S. cerevisiae cln2 rad14 strain, stronger effect = higher value
Outline: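 Readout is yeast growth inhibition versus vehicle-treated controls, using a strain with cln2 and rad14 alterations exposed to compound.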

[11] = NCI Yeast Anticancer Drug Screen. Data for the bub3 strain (AID 167); conditions: S. cerevisiae bub3 mutant strain, stronger effect = higher value
Outline: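 Inhibition values come from growth of compound-treated mutant yeast normalised to vehicle-treated controls.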

[12] = NCI Yeast Anticancer Drug Screen. Data for the wt2 strain (AID 169);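 also: 0% = growth of vehicle-treated yeast cultures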; conditions: S. cerevisiae wt2 strain growth inhibition, stronger effect = higher value
Outline: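 Against vehicle-treated controls, the growth of yeast exposed to each compound was compared, and the inhibition was recorded.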

[13] = NCI Yeast Anticancer Drug Screen. Data for the mlh1 strain (AID 171);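 also: 0% = growth of vehicle-treated control cultures of the same strain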; conditions: S. cerevisiae mlh1 strain growth inhibition, stronger effect = higher value
Outline: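 Measured: yeast growth. Reference: vehicle-treated controls. Organism: strain with a defined alteration affecting DNA damage repair or cell cycle control, treated with compound.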

[14] = NCI Yeast Anticancer Drug Screen. Data for the sgs1 strain (AID 173);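 also: 0% = growth of vehicle-only control cultures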; conditions: S. cerevisiae sgs1 mutant, stronger effect = higher value
Outline: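 Each compound was added to cultures of the altered yeast strain. Growth was recorded, and inhibition was derived by comparison with vehicle controls.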

[15] = NCI Yeast Anticancer Drug Screen. Data for the rad18 strain (AID 177); conditions: S. cerevisiae rad18 mutant growth inhibition, stronger effect = higher value
Outline: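 Vehicle-treated cultures served as the baseline for scoring compound-induced growth inhibition in DNA-repair-mutant yeast.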

[16] = NCI Yeast Anticancer Drug Screen. Data for the mlh1 rad18 strain (AID 175); conditions: S. cerevisiae mlh1 rad18 strain growth inhibition, stronger effect = higher value
Outline: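 Genetically defined yeast (DNA repair-deficient) exposed to compounds; growth inhibition determined relative to vehicle.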

[17] = at 5.0 µM (retest, dose inferred, filed as 0.5)
[18] = at 50.0 µM (retest, dose inferred, filed as 5.0)

Measured: growth inhibition

OC1(c2ccccc2)C2CC=CC2C1(c1ccccc1)c1ccccc1 (stereo not drawn)
inactive: [1]; at 1.2 µM 0% | [1]; at 3.7 µM -1% | [1]; at 11.0 µM 4% | [1]; at 33.0 µM 34% | [1]; at 100.0 µM 63% | [2]; at 1.2 µM -4% | [2]; at 3.7 µM -7% | [2]; at 11.0 µM -8% | [2]; at 33.0 µM -7% | [2]; at 100.0 µM 21% | [3]; at 1.2 µM -7% | [3]; at 3.7 µM -1% | [3]; at 11.0 µM 2% | [3]; at 33.0 µM -5% | [3]; at 100.0 µM -5% | [4]; at 1.2 µM -4% | [4]; at 3.7 µM -2% | [4]; at 11.0 µM -5% | [4]; at 33.0 µM -4% | [4]; at 100.0 µM 16% | [5]; at 1.2 µM -2% | [5]; at 3.7 µM 6% | [5]; [17] 12% | [5]; at 11.0 µM 12% | [5]; at 33.0 µM 43% | [5]; [18] 53% | [5]; at 50.0 µM 12.1% | [5]; at 100.0 µM 62% | [6]; at 1.2 µM -3% | [6]; at 3.7 µM -2% | [6]; [17] -6% | [6]; at 11.0 µM -6% | [6]; at 33.0 µM 18% | [6]; [18] -10% | [6]; at 50.0 µM -14.2% | [6]; at 100.0 µM 49% | [7]; at 1.2 µM -3% | [7]; at 3.7 µM 4% | [7]; at 11.0 µM 6% | [7]; at 33.0 µM 0% | [7]; at 100.0 µM 19% | [8]; [17] 16% | [8]; at 50.0 µM 11.1% | [9]; at 1.2 µM 2% | [9]; at 3.7 µM 8% | [9]; at 11.0 µM 2% | [9]; at 33.0 µM -7% | [9]; at 100.0 µM 10% | [10]; [17] 15% | [10]; [18] 19% | [10]; at 50.0 µM -3.15% | [11]; at 1.2 µM 0% | [11]; at 3.7 µM 2% | [11]; [17] -3% | [11]; at 11.0 µM -9% | [11]; at 33.0 µM 2% | [11]; [18] 52% | [11]; at 50.0 µM 10.9% | [11]; at 100.0 µM 27% | [12]; at 1.2 µM -8% | [12]; at 3.7 µM -11% | [12]; at 11.0 µM -8% | [12]; at 33.0 µM 7% | [12]; at 100.0 µM 54% | [13]; at 1.2 µM -3% | [13]; at 3.7 µM 1% | [13]; at 11.0 µM 7% | [13]; at 33.0 µM 13% | [13]; at 100.0 µM 45% | [14]; at 1.2 µM -15% | [14]; at 3.7 µM -2% | [14]; at 11.0 µM -2% | [14]; at 33.0 µM 54% | [15]; at 1.2 µM -8% | [15]; at 3.7 µM -4% | [15]; at 11.0 µM -4% | [15]; at 33.0 µM 1% | [15]; at 100.0 µM 41%
active: [8]; [18] 70% | [14]; at 100.0 µM 77%

CC1(C)OC(=O)C(=Cc2ccc([N+](=O)[O-])s2)C(=O)O1
active: [1]; at 100.0 µM 98% | [3]; at 33.0 µM 86% | [3]; at 100.0 µM 88% | [4]; at 33.0 µM 95% | [5]; [18] 89% | [5]; at 100.0 µM 98% | [6]; [18] 99% | [6]; at 50.0 µM 89.3% | [6]; at 100.0 µM 70% | [7]; at 100.0 µM 99% | [8]; [18] 100% | [8]; at 50.0 µM 90% | [9]; at 100.0 µM 97% | [10]; [18] 81% | [11]; [18] 100% | [11]; at 50.0 µM 85% | [12]; at 100.0 µM 71% | [13]; at 100.0 µM 71% | [14]; at 100.0 µM 98% | [16]; at 50.0 µM 92.3% | [15]; at 33.0 µM 85%
inactive: [1]; at 1.2 µM -17% | [1]; at 3.7 µM -35% | [1]; at 11.0 µM -31% | [1]; at 33.0 µM -14% | [2]; at 1.2 µM -28% | [2]; at 3.7 µM -33% | [2]; at 11.0 µM -14% | [2]; at 33.0 µM 32% | [2]; at 100.0 µM 35% | [3]; at 1.2 µM -17% | [3]; at 3.7 µM -20% | [3]; at 11.0 µM -2% | [4]; at 1.2 µM -8% | [4]; at 3.7 µM 15% | [4]; at 11.0 µM 26% | [4]; at 100.0 µM 50% | [5]; at 1.2 µM -9% | [5]; at 3.7 µM -7% | [5]; [17] 28% | [5]; at 11.0 µM -13% | [5]; at 33.0 µM -6% | [5]; at 50.0 µM 68.6% | [6]; at 1.2 µM -28% | [6]; at 3.7 µM -5% | [6]; [17] 23% | [6]; at 11.0 µM -23% | [6]; at 33.0 µM 12% | [7]; at 1.2 µM -12% | [7]; at 3.7 µM -5% | [7]; at 11.0 µM 2% | [7]; at 33.0 µM 9% | [8]; [17] 56% | [9]; at 1.2 µM 14% | [9]; at 3.7 µM 26% | [9]; at 11.0 µM 29% | [9]; at 33.0 µM 63% | [10]; [17] 47% | [10]; at 50.0 µM 30.8% | [11]; at 1.2 µM -18% | [11]; at 3.7 µM -13% | [11]; [17] 48% | [11]; at 11.0 µM -8% | [11]; at 33.0 µM 60% | [11]; at 100.0 µM 5% | [12]; at 1.2 µM 0% | [12]; at 3.7 µM -9% | [12]; at 11.0 µM -7% | [12]; at 33.0 µM 62% | [13]; at 1.2 µM -28% | [13]; at 3.7 µM -24% | [13]; at 11.0 µM -33% | [13]; at 33.0 µM 38% | [14]; at 1.2 µM -31% | [14]; at 3.7 µM -25% | [14]; at 11.0 µM -15% | [14]; at 33.0 µM 48% | [16]; [17] 10% | [16]; [18] 51% | [15]; at 1.2 µM 10% | [15]; at 3.7 µM 21% | [15]; at 11.0 µM 32% | [15]; at 100.0 µM 69%
